# Source: PubChem BioAssay
# TRHR enhancer = allosteric enhancers of human TRH receptor; P34981; TRHR cells, fluo-8 calcium fluorescence, EC20 TRH enhancement; enhancement, % at 2 µM; hit rate 0.66% among 360,000; AID 493056; in the data active = enhancement above about 30%; note: 0% is about no effect
#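 TRHR-expressing cells loaded with fluo-8 calcium dye were read kinetically (ex 480/em 530) during compound addition, then stimulated with an EC20 of TRH (10 nM final). Enhancement of the Gq-mediated intracellular calcium response was scored.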
# TRHR agonist = TRH receptor (human) agonism; P34981; AID 493084; hit rate 0.18% among 360,000; activation, % at 2 µM; TRHR cells, calcium flux fluo-8, FDSS agonist mode; note: 0% is about no effect
#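 TRHR-expressing cells, plated overnight in medium with 10% serum, were loaded with fluo-8 calcium dye at room temperature. After a 10 s baseline, library compound was pin-added and calcium release was recorded kinetically (ex 480/em 530) as agonist response.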
# D1 ag = activates the human D1 dopamine receptor. HEK293 T-REx D1 cells, calcium flux, agonist mode. activation, % at 2 µM. hit rate 1% among 360,000. AID 504660; note: 0% is about no effect
# Target sequence (P21728 whole entry, looked up): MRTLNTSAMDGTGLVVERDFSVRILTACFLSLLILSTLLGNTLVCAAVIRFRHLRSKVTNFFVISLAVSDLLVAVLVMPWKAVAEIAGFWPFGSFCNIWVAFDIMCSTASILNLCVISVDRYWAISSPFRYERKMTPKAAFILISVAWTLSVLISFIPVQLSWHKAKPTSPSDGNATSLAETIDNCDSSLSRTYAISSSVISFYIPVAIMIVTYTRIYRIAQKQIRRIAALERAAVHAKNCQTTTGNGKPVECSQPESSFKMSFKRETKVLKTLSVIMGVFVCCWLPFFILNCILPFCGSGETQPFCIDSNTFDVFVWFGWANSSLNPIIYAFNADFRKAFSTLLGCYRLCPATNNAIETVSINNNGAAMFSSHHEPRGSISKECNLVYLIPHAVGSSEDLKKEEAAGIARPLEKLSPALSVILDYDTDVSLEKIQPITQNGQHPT
#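 Agonism was scored from calcium flux recorded over 180 s (1 read/s) after pintool compound addition, following a 10-cycle baseline. Cells were inducible force-coupled HEK293 TREx D1, plated overnight at 30 C and loaded with no-wash calcium dye.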
# D1 antagonist = blocks dopamine activation of the human D1 receptor; P21728; HEK293 TREx D1 cells, calcium flux, dopamine EC80; active compounds read low; activity change, negative = inhibition, % at 10 µM; hit rate 3.2% among 360,000; in the data active = activity change below about -30%; note: % is set by controls: 0 for no effect and ±100 for the full control effect
#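 Compound effects on dopamine-evoked calcium signalling were measured in tetracycline-induced HEK293 Trex D1 cells. Dopamine at EC80 followed a 180 s compound pre-read, and fluorescence was tracked kinetically for 180 s more.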
# D1 potentiator = human D1 dopamine receptor positive modulation; P21728; HEK293 TREx D1 cells, calcium flux, dopamine EC20 potentiation; potentiation, % at 10 µM; hit rate 0.036% among 360,000; in the data active = potentiation above about 30%; note: 0% is about no effect
# Numbers without * were called inactive; . = not tested or not shown. An excerpt weighted towards active compounds, which were near 4.6% of everything screened. Cut-off read from the data, not from the text of the source, unless noted: active = activation above about 30%; inactive = the rest.
SMILES,TRHR enhancer,TRHR agonist,D1 ag,D1 antagonist,D1 potentiator
O=C(NCCCN1CCN(c2ccc(F)cc2)CC1)c1ccc2nc(CCc3ccccc3)oc2c1,2.2,0.2,15.1,-3.3,-4.8
O=S(=O)(c1c(F)cccc1F)N1CCN(S(=O)(=O)c2c(F)cccc2F)CC1,2.7,0.0,0.9,-30.5*,0.3
Cc1ccccc1N(C(=O)Cn1nnc(-c2ccc(F)cc2)n1)C(C(=O)NC(C)(C)C)c1ccncc1 (configuration not stated),-11.6,0.5,14.0,-34.6*,-3.6
Nn1cnc2c([nH]c3ccccc32)c1=O,-2.7,-1.6,2.5,-31.9*,-0.1
CC(NC(=S)Nc1ccc(OC(F)F)c(Cl)c1)C(C)(C)C (configuration not stated),-25.4,3.1,20.1,-88.4*,-14.2
Cc1ccc(S(=O)(=O)N2CCCC2)cc1C(=O)Nc1ccc(-n2cnnn2)cc1,-0.8,0.1,4.6,-30.5*,-10.1
COc1ccc(Cl)cc1N1C(=NC(=O)C2CCCCC2)SC2CS(=O)(=O)CC21 (configuration not stated),-1.9,-0.1,0.6,2.7,2.6
COc1ccccc1N1CCN(C(c2cccs2)c2nnnn2C2CCCC2)CC1 (configuration not stated),-4.4,-1.1,1.0,-34.6*,-5.4
COCCNC(=O)c1cc(-c2ccccc2OC)on1,-2.0,-0.3,1.4,12.3,-4.8
O=C(Nc1nc(-c2ccc(Cl)cc2)cs1)C1CCCO1 (configuration not stated),1.4,-0.2,-0.6,-7.7,-6.7
COc1cc(NC(=O)c2cc3c(s2)-c2ccccc2OC3)cc(OC)c1OC,9.5,0.2,-0.4,-20.8,-8.2
COc1ccc(-c2nc(CS(=O)(=O)CC(=O)NCCCN3CCN(C)CC3)c(C)o2)cc1,1.3,0.1,0.5,-38.3*,-5.3
Cc1cccc2c(=O)cc(CSc3ccccc3NC(=O)c3cccc(Br)c3)[nH]c12,-0.1,-0.4,5.4,22.1,2.4
Cc1cccc(N2CCN(C(=O)CN3C(=O)COc4ccc(S(=O)(=O)N5CCC(C)CC5)cc43)CC2C)c1 (configuration not stated),-2.0,-0.5,0.0,27.3,1.6
CCOc1ccc(CCNC(=O)c2cccc(-n3cnnn3)c2)cc1OCC,-0.7,0.3,3.8,-31.3*,-8.6
CC1CCN(S(=O)(=O)c2ccc(NC(=O)CN3CCCC3)cc2)CC1,0.0,0.7,36.2*,25.8,3.0
CC(CCN1CCN(c2ccccc2)CC1)c1ccccc1 (configuration not stated),4.6,0.1,1.1,-54.5*,-8.0
COc1ccc(CCNc2ncnc3c2cnn3-c2cccc(Cl)c2)cc1,3.4,0.7,2.9,-15.9,-3.7
COc1cc(/C=C2\SC(=S)N(N3CCOCC3)C2=O)ccc1O,0.2,21.1,30.2*,-17.9,-2.6
CS(=O)(=O)Nc1cccc2[nH]ncc12,-5.5,0.3,3.6,0.6,-0.3
N=c1c2c(n(Cc3ccc(F)cc3)c3c1CCC3)CCCC2,-1.8,0.2,2.5,-30.4*,-8.6
CCCCn1nc(C(=O)N(CCOC)c2c(N)n(CCCC)c(=O)[nH]c2=O)c2ccccc2c1=O,5.7,-0.5,5.7,-30.4*,.
O=C(c1ccc(CS(=O)(=O)c2c(Cl)cccc2Cl)o1)N1CCN(c2ccccc2)CC1,12.6,-0.6,5.7,-12.7,-3.1
Cc1cc(C)cc(-n2ccnc2SCC(=O)Nc2ccc(C)cc2C)c1,-4.7,0.0,7.1,-17.9,1.9
Cc1ccc(C)c(CSC2=NC(C)(C)Nc3ccccc32)c1,5.8,-0.3,0.4,-82.7*,-9.9
CNC(=O)CCCN1C(=O)c2cccnc2Sc2ccccc21,-4.1,0.0,2.4,-17.1,-6.5
COc1ccc(CCNC(=O)c2cc(Nc3ccccc3)nc3ccccc23)cc1OC,15.0,-1.0,5.8,-24.1,-5.5
C=CCn1cc(/C=C/c2cc[n+](C)cc2)c2ccccc21,0.3,6.0,38.3*,0.8,-4.7
Cc1ccccc1CNC(=O)C1CCCCN1S(=O)(=O)c1ccc(F)cc1 (configuration not stated),-1.2,-0.6,0.0,-32.2*,-6.3
CCC1CCCCN1CCNC(=O)C1CCN(S(=O)(=O)c2cccc3nsnc23)CC1 (configuration not stated),-1.4,0.1,2.2,-2.3,35.4*
